Test results from PubChem BioAssay (EPA / NIEHS).
Results filed as inconclusive are left out. Calls of active or inactive are those of the source. How the source made its calls, unless noted: active means hit-call score of the fitted dose curve at least 0.9, where 1 is the maximum; inactive means score below 0.9.

How the values were obtained:
[1] = biological target: Nuclear respiratory factor 1 (Homo sapiens) (UniProt Q16656); experiment: ATG_NRF1_CIS: Attagene CIS-FACTORIAL HepG2 Assay for human Nuclear Respiratory Factor 1 (NRF1) Orphan Gene (AID 2282987); details: HepG2 NRF1 cis-element reporter, Attagene multiplex; actives raise or lower the signal
Chain of Nuclear respiratory factor 1 (Homo sapiens) (Q16656 whole entry, looked up, the tested form may be a part): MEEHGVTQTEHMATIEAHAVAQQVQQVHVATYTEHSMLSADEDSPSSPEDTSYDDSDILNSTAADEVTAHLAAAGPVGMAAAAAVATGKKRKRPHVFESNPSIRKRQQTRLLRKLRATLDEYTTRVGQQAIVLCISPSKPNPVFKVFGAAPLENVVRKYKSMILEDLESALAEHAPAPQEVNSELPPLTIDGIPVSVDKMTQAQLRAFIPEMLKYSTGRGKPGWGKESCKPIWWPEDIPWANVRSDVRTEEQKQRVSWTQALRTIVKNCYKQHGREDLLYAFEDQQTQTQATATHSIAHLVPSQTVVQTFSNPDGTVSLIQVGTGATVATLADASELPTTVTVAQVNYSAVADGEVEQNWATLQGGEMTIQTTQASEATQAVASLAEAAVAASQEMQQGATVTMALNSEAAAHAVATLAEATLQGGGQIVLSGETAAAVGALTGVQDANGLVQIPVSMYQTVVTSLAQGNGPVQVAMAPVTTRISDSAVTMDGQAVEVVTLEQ
Outline: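 Cells (HepG2, transient MRTU transfection) are exposed to compound for 24 h, then RNA isolated and reporter mRNA amplified and fluorescently labelled. Fragments are separated by capillary electrophoresis; signal change is fitted bidirectionally relative to DMSO.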

[2] = ATG_NFI_CIS: Attagene CIS-FACTORIAL HepG2 Assay for human Nuclear Factor I (NFI) (AID 2282989); details: HepG2 cis-regulatory reporter, NFI response element transcription; actives raise or lower the signal
Outline: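 Cells: human liver HepG2, transiently transfected with promoter-regulated reporter transcription units. Exposure 24 h. Detection: fluorescent RT-PCR products separated by capillary electrophoresis, normalised to DMSO negative control.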

[3] = ATG_NF_kB_CIS: Attagene CIS-FACTORIAL HepG2 Assay for human Nuclear Factor Kappa B (NF-kB) (AID 2282991); details: HepG2 Attagene cis-factorial NF-kB reporter mRNA; actives raise or lower the signal
Outline: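 Measures mRNA induction of an NF-kB-responsive cis-element reporter in HepG2 cells transfected with multiple reporter units, sampled 24 h post-dosing; quantified by fluorescence after RT-PCR and capillary electrophoresis, fitted for activation or inhibition against DMSO.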

[4] = ATG_Oct_MLP_CIS: Attagene CIS-FACTORIAL HepG2 Assay for human Octamer-Binding Transcription Factor (Oct) (AID 2282993); details: HepG2 Attagene cis-factorial Oct reporter, mRNA; actives raise or lower the signal
Outline: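 HepG2, transient MRTU transfection, cis promoter elements; 24 h dosing; RT-PCR/CE fluorescence read-out of reporter mRNA; fit both directions vs DMSO.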

[5] = biological target: Cellular tumor antigen p53 (Homo sapiens) (UniProt P04637); experiment: ATG_p53_CIS: Attagene CIS-FACTORIAL HepG2 Assay for human p53 Transcription Factor (AID 2282994); details: HepG2 p53 cis-element reporter, Attagene mRNA; actives raise or lower the signal
Chain of Cellular tumor antigen p53 (Homo sapiens) (P04637 whole entry, looked up): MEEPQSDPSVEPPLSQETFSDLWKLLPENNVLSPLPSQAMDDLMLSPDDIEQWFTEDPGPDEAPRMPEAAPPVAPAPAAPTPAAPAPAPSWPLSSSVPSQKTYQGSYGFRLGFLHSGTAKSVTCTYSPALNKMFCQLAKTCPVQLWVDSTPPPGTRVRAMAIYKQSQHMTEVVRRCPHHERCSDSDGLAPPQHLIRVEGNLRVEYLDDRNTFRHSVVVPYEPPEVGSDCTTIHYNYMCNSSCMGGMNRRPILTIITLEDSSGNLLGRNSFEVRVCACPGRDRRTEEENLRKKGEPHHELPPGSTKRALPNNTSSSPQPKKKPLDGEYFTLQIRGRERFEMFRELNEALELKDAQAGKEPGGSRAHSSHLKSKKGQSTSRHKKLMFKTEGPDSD
Outline: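 HepG2, transient MRTU transfection (cis promoter elements, endogenous TFs); 24 h dosing; RNA isolation, RT-PCR, 6-FAM primer extension, HpaI digest, CE fluorescence; bidirectional fit vs DMSO.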

[6] = biological target: human Peroxisome Proliferator-activated Receptor alpha (PPARa), PPARA (gene 5465) (UniProt Q07869); experiment: ATG_PPARa_TRANS: Attagene TRANS-FACTORIAL HepG2 Assay for human Peroxisome Proliferator-activated Receptor alpha (PPARa) (AID 2283001; active means hit-call score of the fitted dose curve at least 0.9, where 1 is the maximum)
Chain of human Peroxisome Proliferator-activated Receptor alpha (PPARa), PPARA (gene 5465) (Q07869 whole entry, looked up, the tested form may be a part): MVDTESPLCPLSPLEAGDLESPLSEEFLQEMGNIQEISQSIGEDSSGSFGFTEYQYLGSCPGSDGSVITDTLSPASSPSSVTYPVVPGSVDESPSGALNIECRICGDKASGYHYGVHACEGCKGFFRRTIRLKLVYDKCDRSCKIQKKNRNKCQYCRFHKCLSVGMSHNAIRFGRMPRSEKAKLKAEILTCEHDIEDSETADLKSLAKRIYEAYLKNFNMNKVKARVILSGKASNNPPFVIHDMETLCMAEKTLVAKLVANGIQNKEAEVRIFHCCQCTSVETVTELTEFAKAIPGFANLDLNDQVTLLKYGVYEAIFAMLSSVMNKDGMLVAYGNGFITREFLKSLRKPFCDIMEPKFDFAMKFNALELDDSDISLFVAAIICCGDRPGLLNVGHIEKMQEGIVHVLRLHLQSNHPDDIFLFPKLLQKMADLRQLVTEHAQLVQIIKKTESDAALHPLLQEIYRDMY
Outline: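 Read-out is fluorescence of reporter cDNA fragments resolved by capillary electrophoresis after RT-PCR. Human HepG2 liver cells carried transfected PPARa-Gal4 chimera and GAL4-UAS reporter units, treated 24 h; activity scored as increase over DMSO.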

[7] = biological target: Nuclear receptor subfamily 1 group I member 2 (Homo sapiens) (UniProt O75469); experiment: ATG_PXR_TRANS: Attagene TRANS-FACTORIAL HepG2 Assay for human Pregnane X Receptor (PXR) (AID 2283008; active means hit-call score of the fitted dose curve at least 0.9, where 1 is the maximum)
Chain of Nuclear receptor subfamily 1 group I member 2 (Homo sapiens) (O75469 whole entry, looked up, the tested form may be a part): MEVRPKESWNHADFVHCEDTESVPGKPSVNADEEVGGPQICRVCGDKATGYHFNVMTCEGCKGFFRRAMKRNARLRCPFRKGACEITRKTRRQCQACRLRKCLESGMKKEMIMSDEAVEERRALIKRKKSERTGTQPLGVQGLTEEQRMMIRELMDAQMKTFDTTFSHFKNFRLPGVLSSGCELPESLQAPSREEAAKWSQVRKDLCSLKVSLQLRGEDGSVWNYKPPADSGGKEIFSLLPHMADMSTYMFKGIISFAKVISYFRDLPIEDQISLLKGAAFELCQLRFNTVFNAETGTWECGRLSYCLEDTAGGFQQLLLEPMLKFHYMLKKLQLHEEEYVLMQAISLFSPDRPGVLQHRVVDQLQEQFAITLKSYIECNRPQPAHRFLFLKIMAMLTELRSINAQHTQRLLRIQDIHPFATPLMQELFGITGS
Outline: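 Read-out is fluorescence of labelled reporter cDNA fragments separated by capillary electrophoresis after RT-PCR and HpaI digestion. Source: HepG2 cells carrying PXR-GAL4/UAS reporter constructs, treated 24 h; activity fitted upward relative to DMSO.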

[8] = biological target: human RAR-related Orphan Receptor beta (RORb), RORB (gene 6096) (UniProt Q92753); experiment: ATG_RORb_TRANS: Attagene TRANS-FACTORIAL HepG2 Assay for human RAR-related Orphan Receptor beta (RORb) (AID 2283010; active means hit-call score of the fitted dose curve at least 0.9, where 1 is the maximum)
Chain of human RAR-related Orphan Receptor beta (RORb), RORB (gene 6096) (Q92753 whole entry, looked up, the tested form may be a part): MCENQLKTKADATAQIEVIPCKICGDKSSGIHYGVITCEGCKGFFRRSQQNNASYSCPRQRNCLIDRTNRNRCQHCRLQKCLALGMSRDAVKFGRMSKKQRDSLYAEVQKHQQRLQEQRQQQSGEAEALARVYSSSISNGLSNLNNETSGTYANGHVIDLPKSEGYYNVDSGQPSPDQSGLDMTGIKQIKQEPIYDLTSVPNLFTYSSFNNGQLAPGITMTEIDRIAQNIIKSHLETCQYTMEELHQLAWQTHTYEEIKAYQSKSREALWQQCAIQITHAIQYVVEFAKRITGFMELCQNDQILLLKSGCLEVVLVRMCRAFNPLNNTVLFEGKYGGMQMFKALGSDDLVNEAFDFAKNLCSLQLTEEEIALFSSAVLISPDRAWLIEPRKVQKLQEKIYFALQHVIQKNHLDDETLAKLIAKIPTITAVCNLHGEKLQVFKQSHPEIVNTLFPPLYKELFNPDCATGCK
Outline: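 HepG2 cells transiently transfected with GAL4-UAS reporter units expressing chimeric NR-Gal4 protein; reporter mRNA measured 24 h after dosing by RT-PCR, 6-FAM labelling and capillary electrophoresis. Gain-of-signal fitted relative to DMSO baseline.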

[9] = ATG_NRF2_ARE_CIS: Attagene CIS-FACTORIAL HepG2 Assay for human Nuclear Factor Erythroid 2 Related Factor 2 (NFR2) response to Antioxidant Response Elements (ARE) (AID 2282992); details: HepG2 Attagene ARE/NRF2 reporter, transcription factor activity; actives raise or lower the signal;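 on AC50: reporter mRNA level measured by RT-PCR and capillary electrophoresis fluorescence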
Outline: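 Transient MRTU transfection of HepG2; 24 h compound exposure; TriZol RNA, RT with oligo(dT), PCR, 6-FAM primer extension, HpaI cut, CE. Bidirectional fit vs DMSO.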

[10] = biological target: human Peroxisome Proliferator-activated Receptor delta (PPARd), PPARD (gene 5467) (UniProt Q03181); experiment: ATG_PPARd_TRANS: Attagene TRANS-FACTORIAL HepG2 Assay for human Peroxisome Proliferator-activated Receptor delta (PPARd) (AID 2283002; active means hit-call score of the fitted dose curve at least 0.9, where 1 is the maximum)
Chain of human Peroxisome Proliferator-activated Receptor delta (PPARd), PPARD (gene 5467) (Q03181 whole entry, looked up, the tested form may be a part): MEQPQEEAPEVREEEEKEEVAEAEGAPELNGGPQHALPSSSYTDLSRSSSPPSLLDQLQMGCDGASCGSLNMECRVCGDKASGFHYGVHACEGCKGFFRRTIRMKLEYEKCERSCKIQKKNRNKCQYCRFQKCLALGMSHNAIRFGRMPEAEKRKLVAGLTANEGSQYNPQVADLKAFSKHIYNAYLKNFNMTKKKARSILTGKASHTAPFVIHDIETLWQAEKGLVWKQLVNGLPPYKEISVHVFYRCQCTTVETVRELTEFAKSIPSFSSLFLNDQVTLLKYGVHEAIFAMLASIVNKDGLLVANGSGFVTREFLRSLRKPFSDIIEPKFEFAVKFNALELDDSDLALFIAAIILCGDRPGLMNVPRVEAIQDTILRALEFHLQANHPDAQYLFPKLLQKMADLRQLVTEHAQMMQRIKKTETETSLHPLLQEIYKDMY
Outline: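 Read-out is induced reporter mRNA, quantified by RT-PCR with fluorescent labelling and capillary electrophoresis after 24 h dosing. Cells are HepG2 transiently carrying multiple GAL4-UAS reporter units driven by exogenous NR-GAL4 chimeras; DMSO serves as baseline.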

[11] = biological target: Peroxisome proliferator-activated receptor gamma (Homo sapiens) (UniProt P37231); experiment: ATG_PPARg_TRANS: Attagene TRANS-FACTORIAL HepG2 Assay for human Peroxisome Proliferator-activated Receptor-gamma (PPARg) (AID 2283007; active means hit-call score of the fitted dose curve at least 0.9, where 1 is the maximum)
Chain of Peroxisome proliferator-activated receptor gamma (Homo sapiens) (P37231 whole entry, looked up, the tested form may be a part): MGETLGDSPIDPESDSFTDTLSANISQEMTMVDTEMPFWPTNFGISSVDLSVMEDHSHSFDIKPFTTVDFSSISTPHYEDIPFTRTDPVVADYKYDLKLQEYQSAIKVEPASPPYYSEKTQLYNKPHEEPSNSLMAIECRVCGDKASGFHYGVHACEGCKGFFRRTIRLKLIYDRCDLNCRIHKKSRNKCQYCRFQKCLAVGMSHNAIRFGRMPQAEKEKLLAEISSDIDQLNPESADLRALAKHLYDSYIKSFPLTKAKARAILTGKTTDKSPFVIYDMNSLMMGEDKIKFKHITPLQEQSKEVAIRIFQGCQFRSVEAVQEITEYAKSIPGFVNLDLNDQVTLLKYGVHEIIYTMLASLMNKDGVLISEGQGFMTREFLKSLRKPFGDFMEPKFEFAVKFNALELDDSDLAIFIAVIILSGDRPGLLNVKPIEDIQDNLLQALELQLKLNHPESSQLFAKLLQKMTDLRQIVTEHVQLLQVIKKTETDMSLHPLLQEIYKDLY
Outline: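 Gain-of-signal endpoint relative to DMSO, derived from reporter mRNA levels quantified by RT-PCR and capillary electrophoresis. Cells were HepG2 transiently expressing a chimeric NR-Gal4 construct with GAL4-UAS reporters, exposed to chemicals for 24 h.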

[12] = BSK_3C_TissueFactor: BioMAP Diversity Plus: 3C Assay for Tissue Factor Biomarker Activity (AID 2282997); details: BioMAP 3C HUVEC, tissue factor biomarker readout; actives raise or lower the signal
Outline: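 Human vascular primary cells (umbilical vein endothelium) received test chemical; Tissue Factor was determined by ELISA at 24 h, and both gain and loss of signal versus DMSO were fitted.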

[13] = BSK_3C_uPAR: BioMAP Diversity Plus: 3C Assay for Urokinase-type plasminogen activator receptor (uPAR) Biomarker Activity (AID 2282998); details: BioMAP 3C HUVEC, uPAR biomarker ELISA; actives raise or lower the signal
Outline: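 A multiplexed primary-cell system built on human umbilical vein endothelium was used, with chemical present for 24 h before reading. Cell-surface uPAR was detected by ELISA; signal change in either direction counted against DMSO.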

[14] = BSK_4H_Eotaxin3: BioMAP Diversity Plus: 4H Assay for Eotaxin 3 Biomarker Activity (AID 2283000); details: primary human endothelial cells (HUVEC); actives raise or lower the signal;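 further: CCL26 protein level quantified by ELISA in parallel with SRB cytotoxicity check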
Outline: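 Readout is Eotaxin-3 (CCL26) level by ELISA in primary human umbilical vein endothelial cells harvested 24 h after chemical exposure; activity fitted in both directions against DMSO control.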

[15] = read-out: Intercellular Adhesion Molecule 1 (ICAM1), ICAM1 (gene 3383); experiment: BSK_3C_ICAM1: BioMAP Diversity Plus: 3C Assay for Intercellular Adhesion Molecule 1 (ICAM1) Biomarker Activity (AID 2283003); details: primary human endothelial cells (HUVEC); actives raise or lower the signal
Outline: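 HUVEC primary cells stimulated under 3C conditions; ICAM1 measured by ELISA 24 h after compound dosing. Curves fitted bidirectionally against the DMSO baseline. Overt cytotoxicity checked by SRB staining of parallel cultures.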

[16] = BSK_3C_Proliferation: Cell Proliferation Assessment in the BioMAP Diversity Plus: 3C Assay (AID 2283006); details: primary human endothelial cells (HUVEC)
Outline: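 Subconfluent HUVEC (3C system) cultured with chemical; relative cell number read at 48 h by sulforhodamine B total-protein staining (0.1% SRB after 10% TCA fixation, 560 nm). Bidirectional fit relative to DMSO.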

[17] = biological target: Myc proto-oncogene protein (Homo sapiens) (UniProt P01106); experiment: ATG_Myc_CIS: Attagene CIS-FACTORIAL HepG2 Assay for human Myelocytomatosis (Myc) Proto-Oncogene Transcription Factor (AID 2282990); details: HepG2, Attagene cis-reporter transcription factor activity; actives raise or lower the signal
Chain of Myc proto-oncogene protein (Homo sapiens) (P01106 whole entry, looked up, the tested form may be a part): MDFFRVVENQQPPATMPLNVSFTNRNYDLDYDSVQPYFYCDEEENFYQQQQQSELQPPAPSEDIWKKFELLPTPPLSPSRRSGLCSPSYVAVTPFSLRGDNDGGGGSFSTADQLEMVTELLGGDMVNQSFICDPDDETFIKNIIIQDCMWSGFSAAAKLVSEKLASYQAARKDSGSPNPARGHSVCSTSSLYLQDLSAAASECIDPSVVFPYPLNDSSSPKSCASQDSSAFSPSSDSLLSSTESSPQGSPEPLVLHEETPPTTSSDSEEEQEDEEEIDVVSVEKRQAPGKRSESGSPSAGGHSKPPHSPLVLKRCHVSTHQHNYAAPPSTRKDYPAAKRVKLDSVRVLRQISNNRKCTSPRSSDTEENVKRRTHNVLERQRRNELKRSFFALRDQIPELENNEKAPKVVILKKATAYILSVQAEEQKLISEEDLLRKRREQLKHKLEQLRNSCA
Outline: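 After 24 h chemical treatment of HepG2 cells carrying multiplexed cis-regulated reporter constructs, reporter transcripts quantified by RT-PCR and capillary electrophoresis of fluorescent fragments. Gain or loss fitted against DMSO baseline.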

[18] = biological target: Retinoic acid receptor alpha (Homo sapiens) (UniProt P10276); experiment: ATG_RARa_TRANS: Attagene TRANS-FACTORIAL HepG2 Assay for human Retinoic Acid Receptor alpha (RARa) (AID 2283005; active means hit-call score of the fitted dose curve at least 0.9, where 1 is the maximum)
Chain of Retinoic acid receptor alpha (Homo sapiens) (P10276 whole entry, looked up, the tested form may be a part): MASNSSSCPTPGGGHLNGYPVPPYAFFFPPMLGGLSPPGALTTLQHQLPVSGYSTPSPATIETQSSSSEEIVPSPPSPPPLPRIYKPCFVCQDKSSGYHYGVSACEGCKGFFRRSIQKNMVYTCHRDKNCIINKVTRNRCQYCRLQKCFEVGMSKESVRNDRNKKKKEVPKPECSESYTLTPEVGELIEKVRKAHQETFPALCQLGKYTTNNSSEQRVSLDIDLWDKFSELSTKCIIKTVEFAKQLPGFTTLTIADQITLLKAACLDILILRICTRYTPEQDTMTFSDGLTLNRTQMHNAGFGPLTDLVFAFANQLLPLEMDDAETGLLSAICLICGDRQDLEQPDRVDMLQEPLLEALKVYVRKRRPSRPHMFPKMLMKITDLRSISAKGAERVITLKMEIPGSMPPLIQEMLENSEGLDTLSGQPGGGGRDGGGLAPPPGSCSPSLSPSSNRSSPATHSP
Outline: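 Reporter transcripts, measured by RT-PCR with fluorescent labeling and capillary electrophoresis after 24 h dosing, reflect activity of an exogenous human RARa–GAL4 fusion in transiently transfected HepG2. Fitted for increase relative to DMSO.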

Measured: AC50

C1=COCCC1
inactive: [1] | [2] | [3] | [4] | [5] | [6] | [7] | [8]

CC1=CC[C@@H]2C[C@H]1C2(C)C
inactive: [1] | [2] | [3] | [9] | [4] | [6] | [10] | [8]

CC(O)CNCC(C)O (stereo unspecified)
inactive: [1] | [2] | [4] | [5] | [10] | [11] | [7] | [8]

CC1=CC(C)C(C=O)C(C)C1 (stereo unspecified) (tested in a mixture with another compound)
inactive: [1] | [2] | [3] | [9] | [5] | [12] | [13] | [14] | [6] | [15] | [16] | [7] | [8]

C=C(C)C(N)=O
inactive: [1] | [17] | [3] | [9] | [5] | [12] | [13] | [14] | [15] | [18] | [16] | [8]

CC(=O)c1ccc(C)cc1
inactive: [1] | [2] | [3] | [9] | [4] | [12] | [13] | [14] | [6] | [15] | [16]

NC(=O)c1c(Cl)cccc1Cl
inactive: [1] | [17] | [3] | [9] | [4] | [13] | [14] | [6] | [10] | [15] | [16] | [11] | [8]
active: [12] 0.0671 µM | [7] 0.36 µM

Cc1ccccc1S
inactive: [1] | [3] | [6] | [7]
active: [2] 74 µM | [9] 24.5 µM | [11] 41.6 µM

CC(C)CCCC(C)(C)O
inactive: [1] | [17] | [3] | [9] | [4] | [5] | [12] | [13] | [14] | [10] | [15] | [16] | [7] | [8]
